About 7,900 targets were measured; listed, in parts, are those with a hit and a random draw of the rest. About 0.6% of all pairs of compound and target were hits.

Chain of UniProt P00915 (P00915 whole entry, looked up): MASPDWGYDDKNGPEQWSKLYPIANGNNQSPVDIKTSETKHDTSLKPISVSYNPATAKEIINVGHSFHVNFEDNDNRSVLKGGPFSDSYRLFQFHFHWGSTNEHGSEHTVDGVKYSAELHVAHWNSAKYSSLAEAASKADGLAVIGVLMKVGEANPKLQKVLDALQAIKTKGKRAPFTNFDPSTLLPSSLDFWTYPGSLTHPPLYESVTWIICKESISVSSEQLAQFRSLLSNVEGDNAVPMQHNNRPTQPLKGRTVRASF
Chain of UniProt Q96LT7 (Q96LT7 whole entry, looked up): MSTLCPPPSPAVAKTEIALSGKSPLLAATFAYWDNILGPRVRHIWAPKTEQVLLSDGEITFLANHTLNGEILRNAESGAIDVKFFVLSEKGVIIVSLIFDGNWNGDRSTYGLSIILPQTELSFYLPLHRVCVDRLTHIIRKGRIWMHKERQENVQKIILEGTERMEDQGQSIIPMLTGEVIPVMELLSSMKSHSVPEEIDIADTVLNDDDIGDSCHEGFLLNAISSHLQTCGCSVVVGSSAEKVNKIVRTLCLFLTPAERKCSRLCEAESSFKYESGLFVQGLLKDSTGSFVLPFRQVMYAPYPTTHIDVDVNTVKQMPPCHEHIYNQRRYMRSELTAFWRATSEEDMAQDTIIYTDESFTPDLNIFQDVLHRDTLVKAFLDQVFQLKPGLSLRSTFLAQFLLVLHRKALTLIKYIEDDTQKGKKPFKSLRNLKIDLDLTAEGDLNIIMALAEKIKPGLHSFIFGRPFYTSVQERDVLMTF
Chain of UniProt P08174 (P08174 whole entry, looked up): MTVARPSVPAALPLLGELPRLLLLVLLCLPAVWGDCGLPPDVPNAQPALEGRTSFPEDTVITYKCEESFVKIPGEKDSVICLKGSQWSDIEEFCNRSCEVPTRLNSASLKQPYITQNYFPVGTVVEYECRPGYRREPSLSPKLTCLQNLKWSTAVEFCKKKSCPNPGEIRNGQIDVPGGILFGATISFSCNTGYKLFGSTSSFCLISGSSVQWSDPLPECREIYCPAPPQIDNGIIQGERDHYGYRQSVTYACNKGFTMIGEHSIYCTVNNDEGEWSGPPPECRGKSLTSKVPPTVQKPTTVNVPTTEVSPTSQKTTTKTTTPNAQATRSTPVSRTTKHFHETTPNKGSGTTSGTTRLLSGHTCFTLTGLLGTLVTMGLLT
Chain of UniProt Q8IWX8 (Q8IWX8 whole entry, looked up): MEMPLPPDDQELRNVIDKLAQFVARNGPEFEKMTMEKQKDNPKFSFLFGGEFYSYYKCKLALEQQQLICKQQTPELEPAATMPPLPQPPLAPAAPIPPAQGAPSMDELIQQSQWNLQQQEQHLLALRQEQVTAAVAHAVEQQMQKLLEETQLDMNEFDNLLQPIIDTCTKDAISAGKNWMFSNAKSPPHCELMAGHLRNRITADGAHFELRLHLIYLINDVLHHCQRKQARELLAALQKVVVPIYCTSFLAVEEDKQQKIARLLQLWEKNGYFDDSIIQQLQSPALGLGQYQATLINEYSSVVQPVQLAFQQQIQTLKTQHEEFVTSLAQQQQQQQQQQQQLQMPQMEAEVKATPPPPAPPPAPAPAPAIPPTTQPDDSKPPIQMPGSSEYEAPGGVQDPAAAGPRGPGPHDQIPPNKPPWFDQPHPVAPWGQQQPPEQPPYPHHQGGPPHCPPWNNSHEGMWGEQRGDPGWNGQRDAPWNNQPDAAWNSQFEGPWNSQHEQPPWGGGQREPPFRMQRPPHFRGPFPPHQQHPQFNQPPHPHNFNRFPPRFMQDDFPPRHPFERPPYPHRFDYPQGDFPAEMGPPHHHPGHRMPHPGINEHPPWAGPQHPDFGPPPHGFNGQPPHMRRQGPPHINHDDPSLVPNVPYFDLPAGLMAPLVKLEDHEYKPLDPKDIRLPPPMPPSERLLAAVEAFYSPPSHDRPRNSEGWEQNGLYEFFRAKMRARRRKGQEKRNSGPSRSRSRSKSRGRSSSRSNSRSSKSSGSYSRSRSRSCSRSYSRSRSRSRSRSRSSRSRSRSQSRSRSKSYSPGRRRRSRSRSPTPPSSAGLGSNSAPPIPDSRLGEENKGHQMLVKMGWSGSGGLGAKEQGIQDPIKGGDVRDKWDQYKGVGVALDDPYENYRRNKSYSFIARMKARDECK
Chain of UniProt A5YKK6 (A5YKK6 whole entry, looked up): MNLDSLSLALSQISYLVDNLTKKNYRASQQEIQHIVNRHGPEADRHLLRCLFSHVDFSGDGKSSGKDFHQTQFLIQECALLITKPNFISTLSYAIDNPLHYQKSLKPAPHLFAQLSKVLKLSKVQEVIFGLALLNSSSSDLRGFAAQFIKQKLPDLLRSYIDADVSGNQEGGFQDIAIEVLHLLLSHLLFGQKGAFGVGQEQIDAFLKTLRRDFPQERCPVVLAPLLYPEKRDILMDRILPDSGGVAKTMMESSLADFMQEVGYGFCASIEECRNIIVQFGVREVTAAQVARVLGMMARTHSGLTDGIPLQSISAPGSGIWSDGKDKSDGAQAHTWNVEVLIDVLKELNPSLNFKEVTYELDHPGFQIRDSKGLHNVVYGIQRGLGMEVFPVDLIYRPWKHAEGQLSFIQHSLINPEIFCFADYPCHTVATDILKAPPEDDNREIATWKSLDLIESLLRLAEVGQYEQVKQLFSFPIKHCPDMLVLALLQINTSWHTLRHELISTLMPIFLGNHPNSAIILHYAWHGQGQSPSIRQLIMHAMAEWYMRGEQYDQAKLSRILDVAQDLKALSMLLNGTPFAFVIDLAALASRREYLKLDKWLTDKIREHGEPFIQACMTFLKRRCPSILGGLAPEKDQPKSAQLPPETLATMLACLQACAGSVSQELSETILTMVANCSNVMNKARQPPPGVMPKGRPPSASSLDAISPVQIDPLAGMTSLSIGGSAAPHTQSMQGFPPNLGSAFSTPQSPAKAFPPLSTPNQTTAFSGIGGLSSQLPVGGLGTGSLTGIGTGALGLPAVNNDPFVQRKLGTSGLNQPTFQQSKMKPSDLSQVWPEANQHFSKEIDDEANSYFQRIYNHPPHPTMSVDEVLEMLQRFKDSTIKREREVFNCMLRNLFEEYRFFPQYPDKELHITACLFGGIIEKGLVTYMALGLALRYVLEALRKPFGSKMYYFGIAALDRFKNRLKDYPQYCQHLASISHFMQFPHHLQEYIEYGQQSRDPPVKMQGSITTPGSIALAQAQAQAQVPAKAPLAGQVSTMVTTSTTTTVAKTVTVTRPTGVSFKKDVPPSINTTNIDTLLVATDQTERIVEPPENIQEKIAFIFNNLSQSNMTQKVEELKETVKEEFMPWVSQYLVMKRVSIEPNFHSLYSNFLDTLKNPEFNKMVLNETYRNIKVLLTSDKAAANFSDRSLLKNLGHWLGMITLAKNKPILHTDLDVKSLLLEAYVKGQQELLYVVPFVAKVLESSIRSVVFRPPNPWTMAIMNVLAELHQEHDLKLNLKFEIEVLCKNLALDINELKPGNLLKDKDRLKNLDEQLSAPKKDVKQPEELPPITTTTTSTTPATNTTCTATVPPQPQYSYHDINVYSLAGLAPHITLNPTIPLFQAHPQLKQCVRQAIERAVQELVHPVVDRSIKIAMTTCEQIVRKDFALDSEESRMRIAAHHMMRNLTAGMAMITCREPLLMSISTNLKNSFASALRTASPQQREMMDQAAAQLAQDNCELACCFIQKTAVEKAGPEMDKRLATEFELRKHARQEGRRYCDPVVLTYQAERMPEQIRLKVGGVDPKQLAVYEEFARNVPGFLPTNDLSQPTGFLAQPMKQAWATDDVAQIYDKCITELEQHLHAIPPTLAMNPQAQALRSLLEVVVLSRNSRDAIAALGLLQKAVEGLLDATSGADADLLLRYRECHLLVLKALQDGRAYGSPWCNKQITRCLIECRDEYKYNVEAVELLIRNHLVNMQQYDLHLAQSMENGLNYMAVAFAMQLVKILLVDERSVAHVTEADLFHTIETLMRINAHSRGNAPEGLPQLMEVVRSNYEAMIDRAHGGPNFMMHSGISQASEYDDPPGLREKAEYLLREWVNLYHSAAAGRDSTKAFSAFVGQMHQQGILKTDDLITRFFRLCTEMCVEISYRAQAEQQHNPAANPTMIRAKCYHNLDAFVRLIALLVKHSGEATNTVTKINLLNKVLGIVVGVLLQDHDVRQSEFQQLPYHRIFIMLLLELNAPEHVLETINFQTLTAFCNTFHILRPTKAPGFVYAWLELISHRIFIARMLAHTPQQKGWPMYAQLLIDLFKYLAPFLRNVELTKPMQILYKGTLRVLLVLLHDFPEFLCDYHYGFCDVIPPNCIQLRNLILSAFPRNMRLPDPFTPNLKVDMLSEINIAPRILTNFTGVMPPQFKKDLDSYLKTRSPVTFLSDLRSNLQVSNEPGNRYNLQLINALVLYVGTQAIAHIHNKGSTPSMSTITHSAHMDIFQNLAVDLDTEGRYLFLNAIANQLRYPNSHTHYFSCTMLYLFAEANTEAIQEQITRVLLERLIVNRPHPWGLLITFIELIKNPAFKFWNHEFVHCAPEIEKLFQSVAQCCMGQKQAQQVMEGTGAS
Chain of UniProt Q5JTJ3 (Q5JTJ3 whole entry, looked up): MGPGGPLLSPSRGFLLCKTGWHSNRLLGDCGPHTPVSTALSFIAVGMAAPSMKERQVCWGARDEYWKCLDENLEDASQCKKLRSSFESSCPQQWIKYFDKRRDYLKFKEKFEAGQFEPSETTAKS
Chain of UniProt P41208 (P41208 whole entry, looked up): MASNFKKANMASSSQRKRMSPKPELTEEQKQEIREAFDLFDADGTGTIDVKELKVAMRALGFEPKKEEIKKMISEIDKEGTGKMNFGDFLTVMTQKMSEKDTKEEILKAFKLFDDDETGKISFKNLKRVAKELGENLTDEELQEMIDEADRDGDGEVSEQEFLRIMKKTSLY
Chain of UniProt Q00534 (Q00534 whole entry, looked up): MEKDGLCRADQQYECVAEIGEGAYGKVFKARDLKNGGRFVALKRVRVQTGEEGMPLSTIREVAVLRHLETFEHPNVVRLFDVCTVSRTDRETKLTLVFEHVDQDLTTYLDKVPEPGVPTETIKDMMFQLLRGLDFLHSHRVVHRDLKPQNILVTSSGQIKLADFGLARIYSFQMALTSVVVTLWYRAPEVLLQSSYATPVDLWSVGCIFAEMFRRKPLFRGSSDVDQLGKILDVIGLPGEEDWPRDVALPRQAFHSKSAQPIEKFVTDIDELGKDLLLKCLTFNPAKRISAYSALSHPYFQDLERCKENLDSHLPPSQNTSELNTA

Compound in the test: CC1=NC(=CC=C1)C2=C(N=C(N2)C(C)(C)C)C3=CC4=NC=CN=C4C=C3
The test is described as follows: log2 fold change, soluble protein after heating vs DMSO (PISA); higher = thermal stabilisation; K562 cells, 10 uM, 30 min; active = over 0.2 and 3.5 SD of the protein, either way, in both replicates (recomputed). In short, it runs like this:
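For each measurement, 10 μM compound was applied for 30 min to K562 cells at 2×10^6 cells/mL. Aliquots were heated for 3 min across 48°C-58°C, pooled, and extracted in PBS with 0.5% NP-40 at 4°C; the supernatant after 21,000xg for 90 min was soluble protein. This was quantified by TMTpro 16plex LC-MS/MS with channel sums equalised, and thermal stability was reported relative to control samples from duplicates, on a log2 fold-change scale.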
Take CCNB1 (UniProt P14635): the log2 fold change is 0 (inactive).

Take CLSPN (UniProt Q9HAW4): the log2 fold change was -0.035 (inactive). As for CDK6 (UniProt Q00534), the figure is 0 (inactive); as for CCNK isoform 4 (UniProt O75909), -0.011 (inactive). Under C16orf58 (UniProt Q96GQ5) stands 0.003 (inactive); under CDC25B isoform 4 (UniProt P30305), -0.004 (inactive); under CPQ (UniProt Q9Y646), -0.005 (inactive). For CCDC57 (UniProt Q2TAC2), the log2 fold change is -0.01 (inactive). As for C9orf72 (UniProt Q96LT7), the log2 fold change is -0.014 (inactive).

For the target CASP3 (UniProt P42574), the log2 fold change was 0.065 (inactive). Turning to CLASP2 isoform 3 (UniProt O75122), the log2 fold change is 0.012 (inactive). As for CCM2 isoform 2 (UniProt Q9BSQ5), the figure is -0.002 (inactive); as for CCDC9 (UniProt Q9Y3X0), 0.055 (inactive); as for CETN2 (UniProt P41208), -0.071 (inactive). As for CKB (UniProt P12277), the figure is 0.016 (inactive); as for CKS1B (UniProt P61024), 0.036 (inactive). Under CDC42BPA isoform 6 (UniProt Q5VT25) stands -0.015 (inactive).

Consider COX20 isoform 2 (UniProt Q5RI15), for which the log2 fold change is 0.036 (inactive). Regarding CHKA (UniProt P35790), the log2 fold change was 0.033 (inactive).

In the case of CNOT1 (UniProt A5YKK6), the log2 fold change is 0.014 (inactive). Under CHAMP1 (UniProt Q96JM3) stands -0.012 (inactive). Under CHERP (UniProt Q8IWX8) stands 0.003 (inactive). As for CERT isoform 3 (UniProt Q9Y5P4), the figure is -0.001 (inactive); as for CNOT7 (UniProt Q9UIV1), 0.014 (inactive).

Turning to CPT2 (UniProt P23786), the log2 fold change is 0.019 (inactive). Consider COA6 isoform 2 (UniProt Q5JTJ3), for which the log2 fold change was 0.036 (inactive). Under COMMD2 (UniProt Q86X83) stands 0.035 (inactive). As for CES2 isoform 4 (UniProt O00748), the figure is -0.065 (inactive). As for CA1 (UniProt P00915), the figure is 0.014 (inactive). In the case of CHD4 isoform 2 (UniProt Q14839), the log2 fold change is -0.014 (inactive). Under CD55 isoform 7 (UniProt P08174) stands 0.049 (inactive); under CLPTM1L (UniProt Q96KA5), 0.022 (inactive). Under CSE1L (UniProt P55060) stands 0.083 (inactive); under C4A (UniProt P0C0L4), 0.215 (inactive); under CDK16 isoform 2 (UniProt Q00536), 0.021 (inactive). As for CLUH (UniProt O75153), the figure is -0.072 (inactive).

These data come from the supplement of paper PMC10849652.
